Compound activity from PubChem BioAssay.
HCMV inh – qHTS Assay for inhibitors of the human cytomegalovirus (HCMV) | 410,000 compounds, 4.5% hits | AID 1259415, 2018 | HFF cells, HCMV-luciferase reporter, 72 h; active compounds read low | activity change, negative = inhibition, % at 57.5 µM; in the data active = activity change below about -60%; inconclusive = no clear call, values can overlap the other calls; inactive = above about -39%
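Steps: HFFs plated, 16 h 37C; compounds added; HCMV-luciferase added to MOI 1 PFU/cell; 72 h 37C; OneGlo reagent, 5 min room temperature; luminescence read, normalized to controls.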
Pf growth 48h – Primary qHTS for delayed death inhibitors of the malarial parasite plastid, 48 hour incubation; Potency, µM (series often up to 28.7 µM), usual class: inhibitors; P. falciparum luciferase growth in erythrocytes, 48 h; 310,000 compounds, 5.9% hits; AID 504832, 2011
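Firefly luciferase activity from engineered P. falciparum reports growth; inhibitors lower the luminescent signal. Cultures contained 2% hematocrit erythrocytes at 0.1% final parasitemia.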
MARV entry inh – qHTS for inhibitors of binding or entry into cells for Marburg Virus; 300,000 compounds, 1.8% hits; AID 540276, 2011; Potency, µM (doses to about 37.8 µM), actives largely listed as inhibitors; Marburg virus pseudotyped entry inhibition, cell reporter; calls by dose curve; tested in HEK293 cells
Pf growth 96h – Primary qHTS for delayed death inhibitors of the malarial parasite plastid, 96 hour incubation. P. falciparum luciferase reporter growth, 96 h. Potency, µM (highest dose often 28.7 µM), actives largely listed as inhibitors. 320,000 compounds, 6.9% hits. AID 504834, 2011
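Delayed-death screen, second-generation endpoint: infected erythrocytes, 2% hematocrit, 0.05% parasitemia final; 96 hours at 37 C, 5% CO2; luciferase detection reagent; luminescence decrease equals reduced growth.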
Lassa entry inh – qHTS for Inhibitors of binding or entry into cells for Lassa Virus | Potency, µM (top dose mostly 37.9 µM), hits mostly inhibitors | Lassa virus pseudotype entry inhibition, cell reporter | AID 540256, 2011 | 300,000 compounds, 1.2% hits; calls by dose curve; tested in HEK293 cells; also: nearly all actives have a fitted effect of over 50% in size
HCV inh – qHTS Assay for Inhibitors of Hepatitis C Virus (HCV) | Huh7.5.1 HCVcc-Cre infection, luciferase reporter, 44 h | Potency, µM (titrated, usually from 41.8 µM), hits mostly inhibitors | 340,000 compounds, 3.4% hits | AID 651820, 2012
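Reporter virus HCVcc-Cre (~0.5 moi) infects cells exposed to compound; seeding density 1,000 cells/well with 4 h settling beforehand. Luminescence, 15 sec read, taken 44 h post-infection following a 15 min RT substrate incubation.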
Large screens that a line does not name were inactive. The list is not random: actives were taken first. Their share in the collection is about 14%. Unless noted, calls follow the shape of the dose curve; as a rule, active = well fitted inhibition curve with a large enough effect; inconclusive = small, poorly fitted or top-dose-only effect, or another doubt; inactive = no such curve, though single readings can be large or run the other way.

Cc1ccccc1Nc1ncnc2c1cnn2-c1ccccc1	HCV inh 11µM (no result: MARV entry inh, Lassa entry inh)
O=C1C(C=Nc2ccc(F)cc2)=C(O)c2ccccc21	Pf growth 96h inconclusive, Lassa entry inh inconclusive
COc1cc(/C=C/C(=O)OCC(=O)N(CC(C)C)c2c(N)n(Cc3ccccc3)c(=O)[nH]c2=O)ccc1O	none (no result: Pf growth 48h, Pf growth 96h)
COc1ccc(Cl)cc1NC(=O)CN1c2ccccc2CC1C (stereo not drawn)	HCMV inh inconclusive, Pf growth 48h inconclusive, MARV entry inh inconclusive, HCV inh 8.9µM
CC12CCC(=O)N1C(C(=O)Nc1cc(Cl)ccc1N1CCCC1)CS2 (stereo not drawn)	Pf growth 48h inconclusive, MARV entry inh inconclusive, Pf growth 96h inconclusive, HCV inh 8.9µM
CC(=O)N1c2ccc(S(=O)(=O)N(C)CC(=O)NCc3ccccc3)cc2CC1C (stereo not drawn)	MARV entry inh inconclusive, Pf growth 96h inconclusive
COc1ccc(CCCNC(=O)C2CCC(=O)N(CCc3cccc(F)c3)C2)cc1 (stereo not drawn)	Pf growth 96h 4.15µM, Lassa entry inh inconclusive
CC(=O)NCCNc1nc2c(-c3cccc(C)c3)nnn2c2ccc(Cl)cc12	none (no result: Pf growth 48h, Pf growth 96h, HCV inh)
CCOc1ccc2[nH]c3c(NCCOC)ncnc3c2c1	Pf growth 96h inconclusive (no result: MARV entry inh, Lassa entry inh)
Cc1nc2ccc(Br)cc2c(=O)n1Cc1cccs1	HCV inh inconclusive (no result: Pf growth 48h, MARV entry inh, Pf growth 96h, Lassa entry inh)
COC(=O)CN(C(=S)Nc1ccccc1)C1CC(=O)N(c2ccc(OC)cc2)C1=O (stereo not drawn)	none
O=C(CSc1ncnc2nc[nH]c12)c1ccccc1	Lassa entry inh inconclusive
Cc1ccc2c(c1)c1c(n2CC(O)CN2CCCCCC2)CCCC1 (stereo not drawn)	HCMV inh -76.8, Pf growth 48h 8.28µM, MARV entry inh 6.31µM, Lassa entry inh inconclusive, HCV inh 10µM
COc1ccc(C2C(C(=O)N3CCCCC3)CCC(=O)N2c2cc(OC)c(OC)c(OC)c2)cc1 (stereo not drawn)	Lassa entry inh 7.3µM (no result: HCMV inh)
Cc1cc2cc(CNC(=O)c3ccc(S(=O)(=O)N(C)C)cc3)ccc2n1C	Pf growth 48h inconclusive, Pf growth 96h inconclusive (no result: MARV entry inh, Lassa entry inh)
CC1CCCCN1CCNC(=O)c1ccc2c(=O)n(Cc3ccc(Cl)cc3)c(=S)[nH]c2c1 (stereo not drawn)	Pf growth 48h 3.7µM, MARV entry inh inconclusive, Lassa entry inh inconclusive, HCV inh 2.2µM
C=CCC(O)(CCN1CCCCC1)c1ccccc1 (stereo not drawn)	MARV entry inh inconclusive
Cc1ccc(-n2ncc3c(Nc4ccccc4C)ncnc32)cc1	none (no result: Pf growth 48h, MARV entry inh, Pf growth 96h, HCV inh)
Cc1cc(C)cc(NC(=O)CSc2nc(=O)n3cc(C)ccc3n2)c1	HCMV inh inconclusive
COC(c1ccccc1)c1c(-c2ccccc2)nn(C)c1Cl (stereo not drawn)	Pf growth 48h 13.1µM, Pf growth 96h 11.7µM
c1ccc(C(c2ccccc2)N2CCN(c3nc4ccccc4n4cnnc34)CC2)cc1	HCMV inh -99, Pf growth 48h 1.9µM, MARV entry inh inconclusive, Pf growth 96h 1.7µM, Lassa entry inh inconclusive, HCV inh inconclusive
COc1ccc(N2CCN(C(=O)CCc3cc(OC)c(OC)c(OC)c3)CC2)cc1	Pf growth 96h inconclusive (no result: MARV entry inh, Lassa entry inh)
Cc1ccc(/C=N/n2c(C)cc(C)c(C#N)c2=O)cc1	Pf growth 48h 15µM, Pf growth 96h 15µM
COc1ccccc1CC(=O)N1CCN(c2ccc([N+](=O)[O-])cc2)CC1	HCMV inh inconclusive, HCV inh 6.31µM (no result: MARV entry inh, Lassa entry inh)
CCCCCC(=O)N/N=C/c1ccco1	Pf growth 96h 13µM
COC(=O)[C@]1(C#N)[C@@H](c2ccccc2)C(=O)N(Cc2ccc(Cl)cc2)[C@@H]1c1ccc(OC)cc1	none (no result: Pf growth 48h, MARV entry inh, Pf growth 96h, Lassa entry inh, HCV inh)
CN(Cc1ccccc1)c1ncnc2[nH]ncc12	Lassa entry inh inconclusive (no result: Pf growth 48h, Pf growth 96h)
O=C(c1cnn2ccccc12)N(Cc1ccco1)C1CCCC1	Pf growth 96h 10µM (no result: Pf growth 48h, MARV entry inh, Lassa entry inh)
Oc1ccc2c3c1O[C@H]1c4[nH]c5ccccc5c4C[C@@]4(O)C(C2)N(CC2CC2)CCC314 (stereo partly drawn)	MARV entry inh 16µM, Lassa entry inh 18µM (no result: HCMV inh, Pf growth 48h, Pf growth 96h, HCV inh)
O=C(CSc1nc2ccccc2c(=O)[nH]1)Nc1ccc(C(=O)O)cc1	none
O=C(Nc1cccc2c(=O)[nH][nH]c(=O)c12)c1ccc([N+](=O)[O-])cc1	none (no result: Pf growth 48h, MARV entry inh, Pf growth 96h, Lassa entry inh, HCV inh)
